# G9a inh: G9a (human) methyltransferase inhibition; Potency, µM (doses to about 102 µM), inactives show at the top dose activity, negative = inhibition, actives largely listed as inhibitors; Q96KQ7; hit rate 8.8% among 350,000; G9a H3K9 monomethylation, AlphaScreen, 2 h; note: % is set by controls: 0 for no effect and ±100 for the full control effect; nearly all actives have a fitted effect of over 75% in size
#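 Chemiluminescent proximity detection of H3K9 monomethylation, read after 10 min bead incubation in the dark. Reaction: 20 nM G9a, 500 nM biotin-H3K9 peptide, 20 uM SAM cofactor, 2 h, room temperature, following 15 min enzyme-compound preincubation.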
# HP1b binding inh: inhibitors of HP1-beta chromodomain binding to methylated histone tails; AlphaScreen HP1-beta / biotin-H3K9me3 peptide binding; Potency, µM (top dose mostly 114 µM), for inactives: at the highest dose activity change, negative = inhibition, actives largely listed as inhibitors; hit rate 0.56% among 390,000; note: nearly all actives have a fitted effect of over 70% in size
#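 AlphaScreen: HP1-beta (50 nM) preformed 30 min with biotin-H3(1-18)K9me3 peptide (50 nM) in PBS pH 7.4, 0.01% Tween-20. Compound added for 30 min at RT, then streptavidin donor/nickel chelate acceptor beads (10 ug/mL) for 30 min.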
# BAZ2B inh: inhibitors of human BAZ2B bromodomain; Q9UIF8; AlphaScreen BAZ2B-H3K14Ac peptide displacement; Potency, µM (doses to about 114 µM), for inactives: top-dose activity change, negative = inhibition, most hits filed as inhibitors; hit rate 4.4% among 360,000; AID 504333; note: % is set by controls: 0 for no effect and ±100 for the full control effect; nearly all actives have a fitted effect of over 60% in size
#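 Compounds, titrated to a top concentration of 110 uM, were incubated 30 min at room temperature with preformed BAZ2B/acetyl-K14 H3 peptide complex (50 nM each). Proximity signal was measured by AlphaScreen after 20 min with beads.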
# L3MBTL1 block: inhibitors of human L3MBTL1. AID 485360. AlphaScreen L3MBTL1–H3K9me1 peptide binding. hit rate 0.66% among 230,000. Q9Y468. Potency, µM (highest dose often 57.1 µM), inactives show at the highest dose activity, negative = inhibition, hits mostly inhibitors; note: % is set by controls: 0 for no effect and ±100 for the full control effect; nearly all actives have a fitted effect of over 60% in size
#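 AlphaScreen proximity signal between nickel-chelate acceptor and streptavidin donor beads (final 10 ug/mL) reports binding of 50 nM L3MBTL1 to 75 nM biotin-H3 K9me1 peptide; complex incubated with compounds 30 min at room temperature; cefsulodin titration as control.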
# JMJD2A Tudor inh: JMJD2A Tudor domain (human) inhibition; O75164; AlphaScreen JMJD2A-Tudor / H3K4me3 peptide binding; Potency, µM (highest dose often 114 µM), for the others: at the top dose activity change, negative = inhibition, actives largely listed as inhibitors; hit rate 4.4% among 390,000; note: % is set by controls: 0 for no effect and ±100 for the full control effect; nearly all actives have a fitted effect of over 50% in size
# Target sequence (O75164 whole entry, looked up, the tested form may be a part): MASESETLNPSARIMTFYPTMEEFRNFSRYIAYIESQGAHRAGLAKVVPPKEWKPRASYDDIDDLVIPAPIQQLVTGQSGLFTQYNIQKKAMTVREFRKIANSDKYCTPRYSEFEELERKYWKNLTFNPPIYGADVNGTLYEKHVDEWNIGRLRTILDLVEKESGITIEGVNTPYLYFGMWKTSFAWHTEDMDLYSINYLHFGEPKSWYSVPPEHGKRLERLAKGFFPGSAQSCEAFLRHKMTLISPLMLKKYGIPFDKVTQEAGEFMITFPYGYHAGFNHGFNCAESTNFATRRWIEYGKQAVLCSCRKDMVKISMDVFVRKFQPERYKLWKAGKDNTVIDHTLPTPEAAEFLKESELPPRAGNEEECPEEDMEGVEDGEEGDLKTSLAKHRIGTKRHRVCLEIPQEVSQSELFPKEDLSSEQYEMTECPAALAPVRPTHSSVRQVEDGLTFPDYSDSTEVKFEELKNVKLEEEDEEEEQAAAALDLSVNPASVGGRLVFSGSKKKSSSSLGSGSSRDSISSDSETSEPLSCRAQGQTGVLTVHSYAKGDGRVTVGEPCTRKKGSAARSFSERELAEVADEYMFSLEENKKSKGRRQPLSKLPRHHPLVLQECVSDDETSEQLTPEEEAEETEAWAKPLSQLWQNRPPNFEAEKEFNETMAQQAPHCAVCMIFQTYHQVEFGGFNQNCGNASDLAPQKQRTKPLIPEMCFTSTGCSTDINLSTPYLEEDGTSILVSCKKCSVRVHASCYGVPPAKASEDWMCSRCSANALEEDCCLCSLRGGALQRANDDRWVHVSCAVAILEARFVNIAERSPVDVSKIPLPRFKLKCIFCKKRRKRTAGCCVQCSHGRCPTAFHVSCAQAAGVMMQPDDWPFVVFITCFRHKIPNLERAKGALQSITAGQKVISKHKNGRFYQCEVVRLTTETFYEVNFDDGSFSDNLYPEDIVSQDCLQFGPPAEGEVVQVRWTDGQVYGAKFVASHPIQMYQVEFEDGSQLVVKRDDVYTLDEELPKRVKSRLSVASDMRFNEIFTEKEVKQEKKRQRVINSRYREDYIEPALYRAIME
# Starred values were filed as active, the others as inactive; ? = inconclusive; . = not tested or not shown; [ ] = dose if it differs, or a comment. Hits are enriched below; roughly 11% of the tested compounds scored in any of these assays. Calls come from the whole dose curve; as a rule, active = well fitted inhibition curve with a large enough effect; inconclusive = small, poorly fitted or top-dose-only effect; inactive = no such curve, though single readings can be large or run the other way. Potency is the fitted concentration of half-maximal effect.
SMILES,G9a inh,HP1b binding inh,BAZ2B inh,L3MBTL1 block,JMJD2A Tudor inh
c1ccc(-c2cnc(SCCN3CCOCC3)n2CC2CCCO2)cc1 (stereo not drawn),2.5µM*,?,20µM*,-7%,3.5µM*
Cc1ccnc(NS(=O)(=O)c2ccc(N3C(=O)c4c(Cl)c(Cl)c(Cl)c(Cl)c4C3=O)cc2)n1,?,?,?,8%,89µM*
CC(C)(C)n1cnc2cc(NCc3ccccc3Cl)ccc21,16µM*,?,32µM*,.,40µM*
Cc1cccc(-c2ccc3ncnc(NCc4cccc(F)c4)c3c2)c1,-45%[12.7 µM],.,3%,-9%,.
COc1ccc(-n2nc(C(=O)NCC(=O)N3CCCC3)c3ccccc3c2=O)c(OC)c1,9%[59 µM],-2%,6%,.,-2%
N#Cc1ccc(S(=O)(=O)N2CCN(c3nc(-c4ccccc4)nc4ccccc34)CC2)cc1,.,50%,.,.,-18%
CCCN1C(=O)c2ccccc2CC1(C)C(=O)NC1CCCCC1 (stereo not drawn),3%[59 µM],35%,4%,.,-2%
COCCn1nnnc1C(c1ccc(Cl)cc1)N1CCN(C(=O)c2ccco2)CC1 (stereo not drawn),56µM*,42%,-2%,.,45µM*
O=C1CCc2cc(S(=O)(=O)Nc3cccnc3)ccc2N1,.,.,.,.,-14%
COCCn1c(=S)[nH]c2cc(C(=O)NCCCN3CCOCC3)ccc2c1=O,.,69%,?,5%,25µM*
COCCOc1ccc(C(F)(F)F)cc1NC(=O)c1ccc(C(F)(F)F)cc1,21%,35%,5%,10%,-7%
CC1(C)CC(NC(=S)NCc2ccc3c(c2)OCO3)CC(C)(C)N1,40µM*,.,56µM*,-2%,.
O=C(O)C1Cc2ccccc2CN1C(=O)CCl (stereo not drawn),8.9µM*,14%,.,-12%,?
COc1ccc(CC(=O)NCCN2CCOCC2)cc1,7%,43%,-2%,.,-13%
O=C1CSC(c2ccc([N+](=O)[O-])cc2)N1CCN1CCCCC1 (stereo not drawn),-28%,12%,?,-31%,-7%
CCc1ccc(NC(=O)CCS(=O)(=O)c2cccc3nsnc23)cc1,40µM*,9%,-7%,.,-18%
O=c1c2ccccc2nnn1CSc1nnc(Nc2ccccc2)s1,45µM*,24%,-4%,4%,1%
O=C(O)c1ccc(-c2sc(Nc3ccccc3)n[n+]2-c2ccc(F)cc2)cc1,40µM*,17%,-8%,1%,-35%
CCOc1ccc(N(CC(=O)Nc2ccccc2CC)S(=O)(=O)c2c(C)noc2C)cc1,3%[59 µM],0%,.,.,-15%
COc1ccc(/C=C(/C(=O)c2ccc(Cl)cc2Cl)n2cncn2)cc1,-14%[59 µM],2%,-10%,-3%,-32%
O=[N+]([O-])c1ccc(N2CCCC2)cc1N1CCCC1,-1%[12.7 µM],16µM*,25µM*,?,45µM*
O=C1/C(=C\c2ccc(O)c(O)c2)SC(=S)N1Cc1ccccc1,4µM*,10µM*,8.9µM*,.,2.2µM*
Cc1cccc(NC(=S)NNC(=O)c2csc(C(C)C)c2)c1,?,-3%,5%,17%[11.4 µM],-27%
Cc1cccc(N2CCN(C(=O)CN3CCSc4ccccc43)CC2C)c1 (stereo not drawn),-44%[59 µM],-15%[57 µM],?,.,50µM*
CCOc1ccccc1NC(=O)Cn1c(=O)n(-c2ccc(Cl)cc2)c(=O)c2oc3ccccc3c21,-1%[59 µM],18%,-11%,.,-8%
SMILES,G9a inh,HP1b binding inh,BAZ2B inh,L3MBTL1 block,JMJD2A Tudor inh
CCCOP(=O)(c1ccc(N(C)C)cc1)C(O)c1ccc(Br)cc1 (stereo not drawn),-2%,9%,-27%,.,-14%
O=[N+]([O-])c1cccc(/C=N/n2c(C3CCCCC3)n[nH]c2=S)c1,1.6µM*,8%,10%,-3%,?
COc1ccc(OC)c(CNC(=O)c2cc(S(=O)(=O)N3CCC(C)CC3)cn2C)c1,9%[59 µM],9%[57 µM],?,.,-29%
N#Cc1nc(COc2ccccc2F)oc1NCCCn1ccnc1,32µM*,31%,?,?,?
COc1cc(NS(=O)(=O)c2ccc(NC(=O)c3ccc(C(C)=O)cc3)cc2)nc(OC)n1,4%[59 µM],21%,-4%,.,-8%
CC(C)C[C@H](NS(=O)(=O)c1ccc(Br)cc1)C(=O)O,-44%,-6%,4%,.,89µM*
O=S1(=O)N=C(Oc2ccccc2Br)c2ccccc21,.,.,.,.,79µM*
Cc1noc(C)c1-c1ccc2ncnc(NCc3cc(F)cc(F)c3)c2c1,.,.,.,.,-22%
CCOc1ccc(C(=O)Nc2cc(-c3ccccc3)no2)cc1,-3%[59 µM],29%,-1%,.,-21%
CCCCOP(=O)(c1ccc(N(C)C)cc1)C(O)c1ccncc1 (stereo not drawn),?,32%,?,0%,-17%
CCn1cc(C(=O)NC(=S)Nc2cccc(O)c2)cn1,11µM*,3%,6%,.,-3%
CN(C)c1ccc(NC(=S)c2ccc3ccccc3n2)cc1,2µM*,41%,2.5µM*,.,-12%
COc1ccc(N2CCN(CC(=O)Nc3nc(C)cs3)CC2)cc1,3.5µM*,40µM*,11µM*,-2%,5.6µM*
Nc1nc2nc(SCC(=O)N3CCCc4ccccc43)[nH]c2c(=O)[nH]1,79µM*,.,-7%,2%,.
CCc1ccc(NC(=O)C(NS(=O)(=O)c2cccs2)C(C)C)cc1 (stereo not drawn),-18%[59 µM],38%,7%,.,-11%
CCOC(=O)C1CCN(Cc2ccc(N(C)C)cc2)CC1,?,?,45µM*,.,3.5µM*
C/C(=N\NC(=O)c1cc(-c2cccc([N+](=O)[O-])c2)n[nH]1)c1ccccc1O,16%,27%,8.9µM*,?,14µM*
Cc1ccc(C(=O)Nc2ccc3nc(SCC(=O)N4CCCc5ccccc54)sc3c2)cc1,-27%[59 µM],35%,-9%,.,-15%
COc1cccc(N=CC=C2OC(C)(C)C(C)(C)O2)c1,35µM*,38%,1%,.,-20%
O=C(c1ccc2c(=O)n(CC3CCCO3)c(=S)[nH]c2c1)N1CCN(C(=O)c2ccco2)CC1 (stereo not drawn),.,56%,.,.,?
C#CCOCCOCCOCCNc1nc(N2CCN(C(=O)[C@H](CCCN=C(N)N)n3cc(C(N)[C@@H](C)CC)nn3)CC2)nc(N2CCN(C(=O)[C@H](CC(N)=O)n3cc([C@@H](N)C(C)C)nn3)CC2)n1 (stereo partly drawn),.,16%,.,-2%,79µM*
COc1ccc(C(=O)Nc2ccc(CN3CCOCC3)cc2)cc1Br,-9%[59 µM],39%,-2%,-4%,-11%
COc1cccc(-c2sc3ccc(OC)cc3c2-c2ccc(OCCN(C)C)cc2)c1,.,?,.,-13%,28µM*
COc1ccc(N2CCN(C(CNC(=O)c3ccco3)c3ccco3)CC2)cc1 (stereo not drawn),28µM*,-15%,-8%,-5%,-19%
COc1ccccc1/C=C1\SC(=S)N(NS(=O)(=O)c2ccccc2)C1=O,-11%[2.33 µM],14%,?,.,-30%
COc1ccccc1NC(=O)CN1CCN(CC(=O)Nc2ccc3c(c2)OCO3)CC1,-18%[12.7 µM],21%,10%,.,-20%
NS(=O)(=O)c1ccc(NN=C2CCCCC2)c([N+](=O)[O-])c1,8%[59 µM],-35%,?,-16%,?
CC(C)[C@@H]1NC(=O)c2cc([N+](=O)[O-])cc(F)c2NCCC[C@@H](C(N)=O)NC(=O)[C@H](CO)NC1=O,40µM*,.,?,0%,.
S=c1[nH]nc(CSCCOc2ccc(Cl)cc2Cl)o1,20µM*,7%,-37%,-8%,-16%

# Bioassay records from PubChem.
